Experimental findings from PubChem BioAssay (NCI) are described below.

Experiment [1] is described as follows: NCI Yeast Anticancer Drug Screen. Data for the rad50 strain (AID 155).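 Further: 0% = growth of vehicle-only cultures of the same strain.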 As to conditions: S. cerevisiae rad50 strain growth inhibition; at 50.0 µM; hits give high values. The method, boiled down: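 Genetically altered yeast (DNA repair pathway); compound treatment; growth inhibition vs vehicle ctrl.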
The nature of experiment [2]: NCI Yeast Anticancer Drug Screen. Data for the mec2-1 strain (AID 157). As to conditions: S. cerevisiae mec2-1 strain, at 50.0 µM, hits give high values. A digest of the protocol: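 Test agents were screened against the mec2-1 yeast strain, with defined DNA repair or cell cycle alteration. Growth was scored as inhibition against vehicle-only controls.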
The nature of experiment [3]: NCI Yeast Anticancer Drug Screen. Data for the sgs1 mgt1 strain (AID 161).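 Further: 0% = growth of cultures given vehicle only.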 As to conditions: S. cerevisiae sgs1 mgt1 strain, at 50.0 µM, hits give high values. A digest of the protocol:
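Inhibition of yeast growth, normalised to vehicle-treated controls, is reported for a strain bearing genetic alterations in DNA damage repair.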

Experiment [4] in a line: NCI Yeast Anticancer Drug Screen. Data for the cln2 rad14 strain (AID 165).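 Further: 0% = growth equal to vehicle treated cultures.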 The settings on record: S. cerevisiae cln2 rad14 strain, at 50.0 µM, hits give high values. The method, boiled down:
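Growth of compound-exposed yeast (cln2 rad14 genotype) measured and expressed as inhibition relative to vehicle.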

Experiment [5] is described as follows: NCI Yeast Anticancer Drug Screen. Data for the bub3 strain (AID 167). The settings on record: S. cerevisiae bub3 mutant strain, at 50.0 µM, hits give high values. The method, boiled down: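 Yeast carrying a defined mutation is treated with each compound, and growth is compared with that of vehicle-exposed cells to give inhibition.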
Experiment [6] in a line: NCI Yeast Anticancer Drug Screen. Data for the mlh1 rad18 strain (AID 175). The settings on record: S. cerevisiae mlh1 rad18 strain growth inhibition; at 50.0 µM; hits give high values. The method, boiled down: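 In this whole-cell yeast screen, a strain with altered DNA damage repair is challenged with compound, and its growth is measured against matched vehicle-treated controls.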

The panel holds about 79,000 compounds, 15% with a hit somewhere; the sample as a whole holds those more often. A number with no mark means an inactive call. The source made the active and inactive calls. No stated cut-off is given here; in the data, active means growth inhibition above about 70%; inactive means the rest.

Regarding `CCC(Oc1ccc(Cl)cc1Cl)C(=O)O` (stereo unspecified), the growth inhibition in experiment [1] was -4.4%; in experiment [2], -9.8%; in experiment [3] it was -8.65%; in experiment [4], -8.25%; in experiment [5], -10.2%; in experiment [6], -1.75%.
Regarding `C/C(=N/Nc1ccc([N+](=O)[O-])cc1[N+](=O)[O-])C1CC2CCC1C2` (stereo unspecified), the growth inhibition in experiment [1] is -17.4%; in experiment [2], 2.05%; in experiment [3], 2.1%; in experiment [4] it was -4.3%; in experiment [5], 3%; in experiment [6], -16.6%.
`COC(=O)c1ccccc1-n1c(-c2ccc([N+](=O)[O-])cc2)csc1=NC(=O)c1cccc([N+](=O)[O-])c1`: the growth inhibition in experiment [1] was -2.15%; in experiment [2] it was -2.15%; in experiment [3], 19.4%; in experiment [4], -1.05%; in experiment [5], -1.15%; in experiment [6], 12.7%.
As to `Cc1ccc(NC(=O)C2C3CC4OC(=O)C2C4C3)cc1` (stereo unspecified), the growth inhibition in experiment [1] is -10.6%; in experiment [2], -4.45%; in experiment [3] it was 11.5%; in experiment [4], 0.55%; in experiment [5], 18.6%; in experiment [6], -16.6%.
In the case of `C/C=C/Sc1ccccc1C(=O)O`, the growth inhibition in experiment [1] was -14.3%; in experiment [2], -19.4%; in experiment [3], -9.55%; in experiment [4], -18.9%; in experiment [5], -22.6%; in experiment [6], -34%.
Regarding `O=[N+]([O-])c1cc2c(c3nonc13)OCCCCO2`, the growth inhibition in experiment [1] was 5.95%; in experiment [2], 25.5%; in experiment [3] it was 47.4%; in experiment [4], 23.2%; in experiment [5], 23.7%; in experiment [6] it was 77% (active).
As to `Cn1c2c(c3ccccc31)C(=O)CC2(C)C`, the growth inhibition in experiment [1] was -5.6%; in experiment [2], -4.8%; in experiment [3] it was -2.35%; in experiment [4], -18.2%; in experiment [5], -30.6%; in experiment [6] it was 2.15%.
Turning to `CC(c1cccc2ccccc12)/[N+]([O-])=C/c1ccccc1` (stereo unspecified), the growth inhibition in experiment [1] was -11.6%; in experiment [2], -27.9%; in experiment [3], -32.7%; in experiment [4], 2.1%; in experiment [5] it was -37.4%; in experiment [6], -11.7%.
With `Clc1ccccc1C(N1CCCCC1)N1CCCCC1`, the growth inhibition was 27.9% in experiment [1]; 13.2% in experiment [2]; 19.4% in experiment [3]; 13.5% in experiment [4]; 28% in experiment [5]; 28.1% in experiment [6].
With `S=C(Sc1nc2ccccc2[nH]1)Sc1nc2ccccc2[nH]1`, the growth inhibition in experiment [1] was 16.9%; in experiment [2] it was -4.05%; in experiment [3] it was 10.2%; in experiment [4], -34.9%; in experiment [5], 8.95%; in experiment [6] it was 24.6%.
As for `O=C(OCC1OC(C2N(c3ccccc3)CCN2c2ccccc2)C(OC(=O)c2ccccc2)C1OC(=O)c1ccccc1)c1ccccc1` (stereo unspecified), the growth inhibition in experiment [1] is 0.85%; in experiment [2], 6.5%; in experiment [3], -26.4%; in experiment [4] it was -7.45%; in experiment [5], -11.9%; in experiment [6] it was 9.7%.
With `Cc1ccc(O)c(C(=O)C[n+]2ccccc2)c1`, the growth inhibition in experiment [1] is -12.8%; in experiment [2] it was -9.65%; in experiment [3], -1.25%; in experiment [4], 1.2%; in experiment [5] it was 0.1%; in experiment [6] it was -0.55%.
On to `CC(=O)/C(=C/c1ccco1)CC(=O)O`, for which the growth inhibition in experiment [1] is -15.1%; in experiment [2] it was -22.1%; in experiment [3], -12.9%; in experiment [4], 4.05%; in experiment [5], -18.4%; in experiment [6], -5%.
`N/N=C(\c1ccccc1)C(Nc1ccccc1)c1ccccc1` (stereo unspecified): the growth inhibition was 11.2% in experiment [1]; -3.95% in experiment [2]; -2.05% in experiment [3]; -29% in experiment [4]; -5.15% in experiment [5]; 7.9% in experiment [6].
With `Cc1ccc(-c2cc(-c3ccco3)c(C#N)c(=O)[nH]2)cc1`, the growth inhibition in experiment [1] is 13.5%; in experiment [2], -8.55%; in experiment [3], -13.5%; in experiment [4], 16.4%; in experiment [5] it was -10%; in experiment [6] it was 6.8%.
In the case of `C#CCN(Cc1ccc2nc(-c3ccccc3)c(Cl)nc2c1)c1ccc(Cl)c(Cl)c1`, the growth inhibition in experiment [1] is -15.2%; in experiment [2], -6.4%; in experiment [3], -2.25%; in experiment [4] it was -37.5%; in experiment [5] it was -16.4%; in experiment [6] it was -18.2%.
`CCOC(CN(Cc1ccccc1)CC(OCC)OCC)OCC`: the growth inhibition in experiment [1] was 12.7%; in experiment [2], 8.15%; in experiment [3], 12.9%; in experiment [4], 5.85%; in experiment [5], 9.8%; in experiment [6] it was -4%.
For the molecule `COC(=O)C(C(Br)C(=O)c1ccccc1)C(c1ccccc1)[N+](=O)[O-]` (stereo unspecified), the growth inhibition is 68.7% in experiment [1]; 85.3% (active) in experiment [2]; 54.1% in experiment [3]; 2.3% in experiment [4]; 85.9% (active) in experiment [5]; 94.5% (active) in experiment [6].
In the case of `CCOc1ccc(NC(=O)C(C)O)cc1` (stereo unspecified), the growth inhibition in experiment [1] is -29.9%; in experiment [2], -14.4%; in experiment [3] it was -20.2%; in experiment [4] it was 6.1%; in experiment [5] it was -3.65%; in experiment [6], -14.3%.
As to `CN(C)C(=O)Nc1cccc2nsnc12`, the growth inhibition was 12.4% in experiment [1]; -2.75% in experiment [2]; 11% in experiment [3]; -50.5% in experiment [4]; -5.95% in experiment [5]; 29.6% in experiment [6].
In the case of `O=C(Nc1cccc2ccccc12)c1ccc(Cl)c(Cl)c1`, the growth inhibition is 38.6% in experiment [1]; 53.4% in experiment [2]; 52.8% in experiment [3]; 43.8% in experiment [4]; 63.5% in experiment [5]; 72.3% (active) in experiment [6].
